In all, about 290,000 compounds went through this assay and about 3,300 (1.1%) were called active. No stated cut-off is given here; in the data, active means binding response below about 67% or above about 130%; inconclusive means no clear call, values can overlap the other calls; inactive means in between. Only a selection was taken, and actives are over-represented in it overall.

This experiment addresses Mitogen-activated protein kinase kinase kinase 2 (Homo sapiens) (UniProt Q9Y2U5). The experiment is described as follows: modulators of MEK5 binding to wildtype MEKK2, primary screen, biochemical, multiplex bead flow cytometry, Alexa488-MEK5 (AID 1531). To be noted: Alexa488-MEK5 binding to MEKK2 WT, at 10 µM, actives lie on both sides. For orientation: A flow cytometer gives signals particle by particle.
As to `CCOc1ccc(C(=O)NCCCN2CCCC2=O)cc1`, the binding response (% of control) is 112% (inactive).

Take `FC(F)(F)c1cccc(N/N=C/c2ccccc2)c1`: the binding response (% of control) was 143% (active). Turning to `CCCCNC(=O)CCn1c(=S)[nH]c2cc3c(cc2c1=O)OCO3`, the binding response (% of control) was 99% (inactive). In the case of `CN(C)CCCNC(=O)/C=C/c1ccc(OCc2c(F)cccc2Cl)cc1`, the binding response (% of control) was 170% (active).

Consider `O=C(Nc1cccc(Br)c1)c1ccc2snnc2c1`, for which the binding response (% of control) was 97% (inactive).

Consider `COc1ccc(N(C)S(=O)(=O)c2ccc3c(c2)CC(C)N3C(=O)C2CC2)c(OC)c1` (centres undefined), for which the binding response (% of control) was 101% (inactive).

For the compound `CCOC(=O)N1CCC(NC(=O)CCc2ccccc2)CC1`, the binding response (% of control) was 107% (inactive). Turning to `Oc1ccc(-n2nnnc2SCc2c(F)cccc2Cl)cc1`, the binding response (% of control) is 98% (inactive). As to `CN=C1SC(C(=O)O)CC(=O)N1C` (centres undefined), the binding response (% of control) was 3% (active).

In the case of `CCOC(=O)c1ccc(NC(=O)c2c(NCc3ccccc3)[nH]c(=O)[nH]c2=O)cc1`, the binding response (% of control) was 102% (inactive).

Regarding `CC1CN(C(=O)CCC(=O)NCCCN2CCC(Cc3ccccc3)CC2)c2cc(Cl)ccc2O1` (centres undefined), the binding response (% of control) was 163% (active).

Turning to `CS(=O)(=O)N(CC(=O)N1CCN(Cc2ccccc2)CC1)c1ccc2c(c1)OCCO2`, the binding response (% of control) is 103% (inactive). Under `CCOC(=O)c1cccc(NC(=O)c2ccc(F)cc2F)c1` stands 105% (inactive); under `Cc1nc(N=C(N)N)nc2c(C)cccc12`, 145% (active); under `CCOc1ccc(N=C2SC(C(=O)O)CC(=O)N2C)cc1` (centres undefined), 92% (inactive). On to `COc1ccc(N2CCN(C(=O)[C@@H](NC(=O)c3cc(OC)cc(OC)c3)C(C)C)CC2)cc1`, for which the binding response (% of control) was 108% (inactive). Turning to `Cc1nc2ccccc2nc1N/N=C/c1ccc(O)cc1O`, the binding response (% of control) is 101% (inactive).

As to `COc1cc2c(cc1OC)C(c1ccc(C)o1)CC(=O)N2` (centres undefined), the binding response (% of control) is 98% (inactive). Regarding `OC(CNCc1ccc2c(c1)OCO2)COc1ccccc1` (centres undefined), the binding response (% of control) is 93% (inactive). For `COc1ccc(CC(=O)N/N=C(\C)c2ccccn2)cc1`, the binding response (% of control) is 99% (inactive). Turning to `c1ccc2c(c1)C(=NC1CCCCC1)NC2=NC1CCCCC1`, the binding response (% of control) was 145% (active). For the compound `CC(C(=O)c1ccc(-c2ccccc2)cc1)[n+]1cccc(Br)c1` (centres undefined), the binding response (% of control) is 123% (inactive). As for `CCCCN1C(N)=NC[C@@H]1Cc1ccccc1`, the binding response (% of control) is 100% (inactive). `Cc1c(C(=O)N2CCN(c3ccc(F)cc3)CC2)oc2c1C(=O)CCC2`: the binding response (% of control) was 104% (inactive). As for `COc1cc(OC)c2ccc(=O)oc2c1C(CCN1CCN(c2ccccc2)CC1)c1ccc2c(c1)OCO2` (centres undefined), the figure is 110% (inactive); as for `COc1ccccc1C(=O)NCc1nnc(SC(C)C(=O)Nc2nccs2)n1C` (centres undefined), 105% (inactive); as for `O=C(CSc1ccc(-c2ccc(Br)cc2)nn1)NCC1CCCO1` (centres undefined), 107% (inactive).

Regarding `COc1ccccc1CCNS(=O)(=O)c1cc2c3c(c1)C(C)C(=O)N3CCC2` (centres undefined), the binding response (% of control) was 85% (inactive). As to `CCCCN(CC)C(=O)c1ccc2c(c1)OCO2`, the binding response (% of control) is 100% (inactive).

Values taken from PubChem BioAssay AID1531 (NMMLSC, 2009).
